# Rows were chosen to be rich in hits. Some 3.6% of all compounds tested hit in one or more screens of this group.
# Sm TGR block: qHTS Assay for the Inhibitors of Schistosoma Mansoni Peroxiredoxins. purified TGR, DTNB reduction, TNB absorbance 405 nm. Potency, µM (top dose mostly 114 µM), without a hit: at the highest dose activity change, negative = inhibition, actives largely listed as inhibitors. 360,000 tested, 3% active. AID 485364, 2010; also: nearly all actives have a fitted effect of over 60% in size
#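 Kinetic colorimetric format: TGR-catalysed, NADPH-driven DTNB reduction monitored via TNB absorbance. Enzyme dispensed at 20 nM; compound exposure 15 min at room temperature before reaction start.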
# AmpC inh detg: qHTS Inhibitors of AmpC Beta-Lactamase (assay with detergent). AmpC hydrolysis of nitrocefin, absorbance 480 nm, 0.01% Triton. Potency, µM (doses to about 114 µM), without a hit: at the highest dose activity change, negative = inhibition, most hits filed as inhibitors. P00811. 370,000 tested, 0.041% active;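 also: 0% = no-compound wells and -100% = no-enzyme wells; nearly all actives have a fitted effect of over 25% in size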
# Target sequence (P00811 whole entry, looked up): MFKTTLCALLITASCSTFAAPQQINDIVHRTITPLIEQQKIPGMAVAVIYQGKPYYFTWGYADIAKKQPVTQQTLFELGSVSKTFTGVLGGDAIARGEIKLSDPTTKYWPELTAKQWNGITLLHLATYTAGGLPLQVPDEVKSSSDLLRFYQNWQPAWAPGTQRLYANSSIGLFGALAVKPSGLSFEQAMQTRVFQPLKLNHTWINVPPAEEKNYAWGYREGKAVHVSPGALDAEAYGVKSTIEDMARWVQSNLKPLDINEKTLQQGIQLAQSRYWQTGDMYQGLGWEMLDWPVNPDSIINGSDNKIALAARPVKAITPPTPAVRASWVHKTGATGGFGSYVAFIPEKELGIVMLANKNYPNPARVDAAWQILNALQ
#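 AmpC (5.3 nM in the dispensed reagent) in 20 mM phosphate pH 7.0 with 0.01% (detergent screen) or 0.0001% Triton X-100 was preincubated with compounds for 15 min at room temperature. Nitrocefin was then added from an 800 uM solution, and hydrolysis was followed at 480 nm.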
# Giardia FBPA inh: qHTS Assay for Inhibitors of Fructose-1,6-bisphosphate Aldolase from Giardia Lamblia | 290,000 tested, 0.71% active | Potency, µM (doses to about 59.6 µM), without a hit: at the top dose activity, negative = inhibition, hits mostly inhibitors | A8B2U2 | purified Giardia FBPA | AID 2451, 2010; also: nearly all actives have a fitted effect of over 55% in size
#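 Giardia FBPA (40 nM reagent) was preincubated 10 min at RT with compound (up to 57.5 uM final), then substrate plus GAPDH/TPI/NAD/arsenate coupling system with diaphorase/resazurin was added; resorufin fluorescence (525/598 nm) was read after 20 min.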
# AmpC no deterg: qHTS Inhibitors of AmpC Beta-Lactamase (assay without detergent); P00811; AmpC nitrocefin hydrolysis, absorbance 480 nm, 0.0001% Triton; Potency, µM (top dose mostly 57.1 µM), for inactives: at the highest dose activity change, negative = inhibition, most hits filed as inhibitors; 330,000 tested, 0.52% active;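 also: plate controls were no compound for no effect and no enzyme for full effect; nearly all actives have a fitted effect of over 20% in size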
#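 AmpC (5.3 nM in the dispensed reagent) in 20 mM phosphate pH 7.0 with 0.01% (detergent screen) or 0.0001% Triton X-100 was preincubated with compounds for 15 min at room temperature. Nitrocefin was then added from an 800 uM solution, and hydrolysis was followed at 480 nm.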
# Starred values were filed as active, the others as inactive; ? = inconclusive; · = not tested or not shown; [ ] = dose if it differs, or a comment. Calls follow the shape of the dose curve; as a rule, active = well fitted curve in the direction sought with a large enough effect; inconclusive = small, poorly fitted or top-dose-only effect, or another doubt; inactive = no such curve, though single readings can be large; an effect the other way counts as inactive or inconclusive. Unless noted, % is scaled to controls: 0 for no effect and ±100 for the full control effect; potency is read from the fitted curve at half-maximal effect.
SMILES,Sm TGR block,AmpC inh detg,Giardia FBPA inh,AmpC no deterg
C=CCOC(=O)C1=C(C)NC(SCC(=O)N(CC)CC)=C(C#N)C1c1ccccc1 (stereo not given),3%,?,1%,88%
O=[As](O)(O)c1ccc(N=Nc2ccc(O)cc2)cc1,50µM*,-13%,3%,-6%
COC(=O)c1ccccc1NC(=O)c1nn(C)c2c1COc1ccccc1-2,7.1µM*,3%,·,·
NS(=O)(=O)c1ccc(NC(=O)c2ccc(-c3ccccc3)cc2)cc1,13%,-7%,-4%,-55%
CCCS(=O)(=O)NCCc1sc2nc(-c3ccc(F)cc3)nn2c1C,9%,-1%,·,·
O=C(Cc1ccc(-n2c(=O)c3sccc3n(CC(=O)Nc3ccccc3)c2=O)cc1)NCc1ccco1,-3%,3%,13%,-20%
CCCCC(CC(O)COCCC)c1n[nH]c(=S)n1-c1ccccc1 (stereo not given),0%,-2%,-14%,0%
Oc1ccc2ccccc2c1N=Nc1ccccc1F,-24%,4%,?,-18%
Cc1ccc2cc(CN(Cc3ccc4c(c3)OCO4)Cc3nnnn3Cc3ccco3)c(=O)[nH]c2c1,?,2%,2%,-14%
COc1ccc(Cn2c(C(=O)O)c(CNCCc3ccco3)c3ccc(OC)cc32)cc1,45µM*,6%,·,·
CCCn1c(N)c(C(c2ccc(OC)cc2)N2CCN(c3ccccc3)CC2)c(=O)[nH]c1=O (stereo not given),2µM*,1%,0%,16%
CNc1oc(Cc2ccccc2)nc1S(=O)(=O)c1ccc(Cl)cc1,13µM*,-12%,-7%,-27%
CN1CCN(/N=C/c2nc(-c3cccc([N+](=O)[O-])c3)n3ccccc23)CC1,-16%,-1%,?,6%
C/C(=N\OCc1nc2ccccc2c(=O)n1/N=C/c1cc(C)cc([N+](=O)[O-])c1O)c1ccccc1,-35%,-12%,-4%,-40%
Cc1ccc(C)c(OCC(=O)N2CCN(Cc3ccc4c(c3)OCO4)CC2)c1,56µM*,1%,10%,-1%
CN(C)C1(CNC(=O)C2CCN(S(=O)(=O)c3cc(Cl)ccc3Cl)CC2)CCCCC1,25µM*,-6%,·,6%
O=C1C2CC=C(Cl)CC2C(=O)N1CN(Cc1ccco1)CN1C(=O)C2CC=C(Cl)CC2C1=O (stereo not given),50µM*,-10%,-3%,-5%
COc1ccc(NC(=O)CN2CCN(Cc3ccc4c(c3)OCO4)CC2)cc1OC,4%,5%,18µM*,-2%
O=c1c2ccccc2nc2n1CCS2(=O)=O,22µM*,5%,2%,-21%
Clc1ccc(-c2noc(CN(Cc3ccccn3)CC3CCCO3)n2)cc1 (stereo not given),-9%,3%,0%,144%
CC(=O)Nc1cccc2ncccc12,6%,?,1%,-9%
O=C(/C=C/c1ccco1)N1CCN(c2ccccc2)CC1,11µM*,?,-6%,-18%
CC1CC1C(=O)Nc1ccc(S(=O)(=O)N2CCCCC2)cc1 (stereo not given),1%,-8%,·,-14%
CCOc1ccc(NC(=O)Cn2nnc(C(=O)OC)c2C(=O)OC)cc1,5%,3%,·,·
N#CC(=C=[N-])C1=C(C#N)C(c2ccccc2F)C([n+]2ccccc2)C(O)(C2CC2)N1 (stereo not given),-26%,0%,-28%,-39%
SMILES,Sm TGR block,AmpC inh detg,Giardia FBPA inh,AmpC no deterg
Cc1ccc2nc(N3C(=O)C(O)=C(C(=O)c4ccc(C)o4)C3c3ccco3)sc2c1 (stereo not given),?,-1%,·,-47%
COc1cc(OC)cc(C(=O)NC(=S)Nc2ccc(N3CCCC3)cc2)c1,89µM*,?,-14%,-10%
CCN(c1ccc(NC(=O)c2cccc(S(=O)(=O)N3CCN(C)CC3)c2)cc1)C(C)C,8.9µM*,2%,·,-13%
CCOc1cc(C2Nc3cccc4cccc(c34)N2)ccc1O,11µM*,?,-29%,-57%
Cc1ccc(CNC(=O)NC2COc3ccccc3C2)cc1 (stereo not given),8%,34%,·,·
Oc1oc(C=Nc2ccc(F)cc2F)c2ccccc12,50µM*,7%,-6%,-28%
Cc1cccc(C(=O)NN2C(=O)C3C(c4ccccc4)C=CC(c4ccccc4)C3C2=O)c1 (stereo not given),-7%,-11%,1%,-17%
COc1ccc(OC)c2c1sc(=NC(=O)c1ccco1)n2C,-24%,?,0%,-37%
COC(=O)COc1ccc(-n2cnnn2)cc1,15%,-4%,3%,-11%
O=C(O)CCc1ccc(-c2cccs2)n1NC(=O)c1ccco1,?,1%,1%,-19%
C/C(=N\NC(=O)c1ccc2c(c1)OCO2)c1ccc(NC(=O)CCCC(=O)O)cc1,-32%,?,-4%,-18%
O=C(COc1cc(F)ccc1[N+](=O)[O-])Nc1ccc(N2CCOCC2)cc1,45µM*,-7%,3%,-25%
COc1ccc(NC(=O)/C=C/c2ccc(C)o2)cc1S(=O)(=O)N1CCOCC1,18µM*,?,-14%,-13%
CCOC(=O)C1=C(CS(=O)(=O)c2ccccc2)NC(=O)NC1c1ccccc1OCC (stereo not given),25µM*,0%,-12%,-6%
O=C(c1cc(Br)ccc1Cl)N1CCN(c2ccccn2)CC1,2%,-10%,14%,-1%
Cc1ccc(CN(Cc2cc3cc4c(cc3[nH]c2=O)OCCO4)Cc2nnnn2Cc2ccco2)cc1,11µM*,5%,?,-16%
C[C@]12CC[C@@H]3c4ccc(O[C@@H]5O[C@H](C(=O)O)[C@@H](O)[C@H](O)[C@H]5O)cc4CC[C@H]3[C@@H]1C[C@@H](O)[C@@H]2O,40µM*,-6%,-23%,-7%
Brc1ccc(C2=CC(c3cccs3)n3ncnc3N2)cc1 (stereo not given),22µM*,-7%,-10%,10µM*
O=C(Oc1cc(=O)oc2c1c(=O)n1c3c(cccc23)CC1)c1ccc(F)cc1,25µM*,?,-15%,-10%
O=C(CSc1nc2ccccc2c(=O)n1Cc1ccco1)NCc1ccco1,40µM*,-8%,-9%,-46%
CCn1cc(C(=O)OCC(=O)Nc2ccc(C)c(Cl)c2)c(=O)c2ccc(C)nc21,-2%,22%,·,·
Cc1ccc(-c2nn3c(=O)cc(CN4CCN(C(=O)Nc5cc(Cl)ccc5C)CC4)nc3s2)cc1,-6%,-6%,·,·
CNC(=S)Nc1cccc(C(=O)OC)c1,32µM*,13%,4%,-12%
CC(=O)[O][Hg][c]1ccccc1,·,·,18µM*,·
CCC(=O)c1ccc(OCC(=O)OCC(=O)Nc2sccc2C(N)=O)cc1,12%,-4%,0%,-35%
Cc1ccnc(NC(=O)C2CCC(CNc3c(N4CCCC4)c(=O)c3=O)CC2)c1 (stereo not given),-1%,?,2%,2.2µM*
C=CCn1c(NCc2ccccc2O)nc2ccccc21,-7%,-12%,7%,-36%
N#CC1=C(N)OC2=C(CC/C2=C\c2ccccc2)C1c1ccccc1 (stereo not given),11µM*,5%,14%,11µM*

# Source: PubChem BioAssay (National Center for Advancing Translational Sciences (NCATS))
